In PubChem BioAssay (Tox21):
Inconclusive results are not listed. Activity calls are given as the source filed them. The call rests on the fitted dose curve; in most records, active means well fitted cell-killing curve with a large enough effect in the repeat runs; inconclusive means weak or mixed curves, or effect the other way; inactive means no such curve, though single readings can be large or run the other way.

assay: qHTS assay to identify aromatase inhibitors - cell viability counter screen (AID 743084); conditions: MCF-7 aro ERE viability, CellTiter-Fluor, 24 h; series mostly up to 70.3 µM; activity change, negative = cytotoxicity: at the top concentration;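 further: cells stimulated with testosterone during compound exposure; nearly all actives have a fitted effect of over 55% in size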
On the % scale 0 is the no-effect control and ±100 the full control effect; potency means the concentration at half of the fitted maximal effect.

Row | SMILES | activity change, negative = cytotoxicity | Potency
1 | CC(=O)c1ccc[nH]1 | 16.2% (inactive) | –
2 | COc1ccc(C2C(=O)c3ccccc3C2=O)cc1 | -0.451% (inactive) | –
3 | O=C(O)c1cc(Cl)cc(Cl)c1O | 23% (inactive) | –
4 | CCOC(=O)C(C)O (stereo unspecified) | -2.16% [at 95 µM] (inactive) | –
5 | O=C(c1ccccc1)c1ccc(O)cc1 | -5.36% [at 95 µM] (inactive) | –
6 | O=C(Oc1ccccc1)c1ccc2ccccc2c1O | 14% (inactive) | –
7 | CC12CC3CC(C)(C1)CC(N)(C3)C2 | 0.612% (inactive) | –
8 | CCCOC(=O)c1c(Cl)c(Cl)c(Cl)c(Cl)c1C(=O)OCCC | -0.318% (inactive) | –
9 | NC(=O)c1ccccc1[N+](=O)[O-] | -0.145% [at 95 µM] (inactive) | –
10 | CCCCCCCCCCCCCC(=O)OCC(O)CO (stereo unspecified) | 2.53% (inactive) | –
11 | Cc1ccc(NC(=O)N(C)C)cc1NC(=O)N(C)C | 1.56% (inactive) | –
12 | O=S(=O)(Cl)c1c(Cl)cccc1Cl | 5.11% (inactive) | –
13 | CCOC(=O)c1c(N)sc2c1CCN(Cc1ccccc1)C2 | -1.48% (inactive) | –
14 | CCOC(=O)c1ccc(NC(=O)CN2CCCCC2)cc1 | 1.58% (inactive) | –
15 | CC1=CC[C@@H]2C[C@H]1C2(C)C | 15% [at 18.2 µM] (inactive) | –
16 | O=[N+]([O-])C1(Br)COCOC1 | – | 43.3 µM (active)

Row | SMILES | activity change, negative = cytotoxicity | Potency
17 | CC(=O)OC(C)C[N+](C)(C)C (stereo unspecified) | -7.86% [at 32.5 µM] (inactive) | –
18 | FC(F)(F)C(F)(F)C(F)(F)C(F)(F)CCI | 14.7% [at 32.5 µM] (inactive) | –
19 | CCN(Cc1cccc(S(=O)(=O)O)c1)c1ccc(C(=C2C=CC(=[N+](CC)Cc3cccc(S(=O)(=O)O)c3)C=C2)c2ccc(O)cc2S(=O)(=O)[O-])cc1 | – | 29.5 µM (active)
20 | CC(C)(C(=O)c1cccnc1)c1cccnc1 | 10.8% [at 32.5 µM] (inactive) | –
21 | COc1cc(OC)c2ccc(=O)oc2c1 | 8.17% (inactive) | –
22 | CC(C)C(O)C(C)(C)CO (stereo unspecified) | 16.7% [at 95 µM] (inactive) | –
23 | COc1ccc(C(=O)NCc2ccc(OCCN(C)C)cc2)cc1OC | 6.66% (inactive) | –
24 | Cc1cc(CCC(=O)OCCOCCOCCOC(=O)CCc2cc(C)c(O)c(C(C)(C)C)c2)cc(C(C)(C)C)c1O | -0.0093% (inactive) | –
25 | CC(CO)(CO)C(=O)O | 7.46% [at 95 µM] (inactive) | –
26 | CC(C)OC(=O)c1ccccc1C(=O)OC(C)C | -2.19% (inactive) | –
27 | COC(=O)C1=C(C)NC(C)=C(C(=O)OC(C)(C)CN(C)CCC(c2ccccc2)c2ccccc2)C1c1cccc([N+](=O)[O-])c1 (stereo unspecified) | -12.3% (inactive) | –
28 | CC1C(C)(C)C2=C(C(=O)CCC2)C1(C)C (stereo unspecified) | -21.2% (inactive) | –
29 | CCCCCCCCCCCCCOS(=O)(=O)O | -13% (inactive) | –
30 | COc1cc(NC(C)CCCN)c2ncccc2c1 (stereo unspecified) | 0.884% [at 32.5 µM] (inactive) | –
31 | CCN(CC)CCOc1ccccc1C(=O)CCc1ccccc1 | -4.79% (inactive) | –
